# According to PubChem BioAssay (NCI):
# Several values for one entry are separate records, joined by “and”; a condition that tells them apart may be missing. Identical values can stand only once. About 83,000 compounds went through this panel and 20% of them were active in at least one assay; those are over-represented in the sample as a whole.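 Compound tested at a single concentration for 48 hours in 96-well plates; a percent growth value below 10 was scored as active.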 Activity calls are given as the source filed them.
# How the values were obtained:
# Assay in all cases: NCI-60 one-dose screen, 48 h (100 = growth as untreated, 0 = no growth, -100 = all killed)
# NCI-H23 lung = test system: NCI-H23 lung
# NCI-H226 lung = test system: NCI-H226 lung
# NCI-H322M lung = test system: NCI-H322M lung
# HOP-62 NSCLC = test system: HOP-62 NSCLC
# NCI-H460 lung = test system: NCI-H460 lung
# HOP-92 NSCLC = test system: HOP-92 NSCLC
# NCI-H522 lung = test system: NCI-H522 lung
# A549/ATCC NSCLC = test system: A549/ATCC NSCLC
# 786-0 renal = test system: 786-0 renal
# COLO 205 colon = settings: 10 µM unless noted
# DU-145 prostate = test system: DU-145 prostate
# K-562 leukemia = test system: K-562 leukemia
# MALME-3M melanoma = test system: MALME-3M melanoma
# MDA-MB-231 breast = test system: MDA-MB-231 breast
# RXF 393 renal = test system: RXF 393 renal
# SF-268 CNS = test system: SF-268 CNS
# SF-295 CNS = test system: SF-295 CNS
# SF-539 CNS = test system: SF-539 CNS
# UACC-257 melanoma = test system: UACC-257 melanoma
# M14 melanoma = settings: 10 µM unless noted
structure (smiles),measurement,setting,value
Cc1cccc(/C=C\C(=O)c2ccccc2)c1,growth,NCI-H23 lung; 10 µM unless noted,93.5% (inactive) and 101% (inactive)
same,growth,NCI-H226 lung; 10 µM unless noted,111% (inactive) and 95.5% (inactive)
same,growth,NCI-H322M lung; 10 µM unless noted,97% (inactive) and 93.7% (inactive)
same,growth,HOP-62 NSCLC; 10 µM unless noted,98.5% (inactive) and 111% (inactive)
same,growth,NCI-H460 lung; 10 µM unless noted,109% (inactive) and 100% (inactive)
same,growth,HOP-92 NSCLC; 10 µM unless noted,81.3% (inactive)
same,growth,NCI-H522 lung; 10 µM unless noted,95.3% (inactive)
same,growth,A549/ATCC NSCLC; 10 µM unless noted,87.7% (inactive) and 92.8% (inactive)
same,growth,786-0 renal; 10 µM unless noted,79.7% (inactive)
same,growth,COLO 205 colon,112% (inactive) and 114% (inactive)
same,growth,DU-145 prostate; 10 µM unless noted,99.9% (inactive) and 104% (inactive)
same,growth,K-562 leukemia; 10 µM unless noted,67% (inactive) and 3.91% (active)
same,growth,MALME-3M melanoma; 10 µM unless noted,91.5% (inactive)
same,growth,MDA-MB-231 breast; 10 µM unless noted,94% (inactive) and 110% (inactive)
same,growth,RXF 393 renal; 10 µM unless noted,118% (inactive) and 96.8% (inactive)
same,growth,SF-268 CNS; 10 µM unless noted,105% (inactive) and 99.5% (inactive)
same,growth,SF-295 CNS; 10 µM unless noted,116% (inactive) and 95.7% (inactive)
same,growth,SF-539 CNS; 10 µM unless noted,112% (inactive) and 108% (inactive)
same,growth,UACC-257 melanoma; 10 µM unless noted,102% (inactive) and 109% (inactive)
same,growth,M14 melanoma,98.5% (inactive)
CC(C)N=c1cc2n(-c3ccc(Cl)cc3)c3ccccc3nc-2cc1Nc1ccc(Cl)cc1,growth,NCI-H23 lung; 10 µM unless noted,-15.1% (active) and -62% (active) and -35.6% (active)
same,growth,NCI-H226 lung; 10 µM unless noted,35.8% (inactive) and 20.1% (inactive) and -21.7% (active)
same,growth,NCI-H322M lung; 10 µM unless noted,26.9% (inactive) and -13.2% (active) and -0.542% (active)
same,growth,HOP-62 NSCLC; 10 µM unless noted,55.8% (inactive) and 73.1% (inactive) and 42.9% (inactive)
same,growth,NCI-H460 lung; 10 µM unless noted,13.1% (inactive) and 13.2% (inactive) and -4.66% (active)
same,growth,HOP-92 NSCLC; 10 µM unless noted,-2.5% (active) and -0.497% (active)
same,growth,NCI-H522 lung; 10 µM unless noted,9.58% (active) and -31.8% (active)
same,growth,A549/ATCC NSCLC; 10 µM unless noted,20.2% (inactive) and 43.3% (inactive) and 16.1% (inactive)
same,growth,786-0 renal; 10 µM unless noted,24.7% (inactive) and 9.68% (active) and -18.8% (active)
same,growth,COLO 205 colon,-7.57% (active) and -28.7% (active)
same,growth,DU-145 prostate; 10 µM unless noted,51.4% (inactive) and 15.5% (inactive)
same,growth,K-562 leukemia; 10 µM unless noted,14.5% (inactive) and -17.3% (active)
same,growth,MALME-3M melanoma; 10 µM unless noted,5.85% (active) and -83.1% (active) and -46% (active)
same,growth,MDA-MB-231 breast; 10 µM unless noted,-0.451% (active) and 26% (inactive) and 10.6% (inactive)
same,growth,RXF 393 renal; 10 µM unless noted,8.99% (active) and -11.2% (active) and 12.3% (inactive)
same,growth,SF-268 CNS; 10 µM unless noted,45.5% (inactive) and 35.7% (inactive) and 31.2% (inactive)
same,growth,SF-295 CNS; 10 µM unless noted,9.83% (active) and 19.6% (inactive) and -10.5% (active)
same,growth,SF-539 CNS; 10 µM unless noted,72.8% (inactive) and 73.3% (inactive) and 59.1% (inactive)
same,growth,UACC-257 melanoma; 10 µM unless noted,28.3% (inactive) and 29.6% (inactive) and 7.9% (active)
Cc1[nH]c(-c2nc3ccccc3[nH]2)c(C)c1C(=O)NC(C)C1CCCCC1 (centres undefined),growth,NCI-H23 lung; 10 µM,87.1% (inactive)
same,growth,NCI-H23 lung; 100 µM,-84.8% (active)
same,growth,NCI-H226 lung; 10 µM,81.1% (inactive)
same,growth,NCI-H226 lung; 100 µM,-53% (active)
same,growth,NCI-H322M lung; 10 µM,89.1% (inactive)
same,growth,NCI-H322M lung; 100 µM,-96.3% (active)
same,growth,HOP-62 NSCLC; 10 µM,95.5% (inactive)
same,growth,HOP-62 NSCLC; 100 µM,-54.4% (active)
same,growth,NCI-H460 lung; 10 µM,98.1% (inactive)
same,growth,NCI-H460 lung; 100 µM,-72% (active)
same,growth,HOP-92 NSCLC; 10 µM,78.7% (inactive)
same,growth,HOP-92 NSCLC; 100 µM,-50.9% (active)
same,growth,NCI-H522 lung; 10 µM,80.9% (inactive)
same,growth,NCI-H522 lung; 100 µM,-36.1% (active)
same,growth,A549/ATCC NSCLC; 10 µM,90.5% (inactive)
same,growth,A549/ATCC NSCLC; 100 µM,-40.2% (active)
same,growth,786-0 renal; 10 µM,95.2% (inactive)
same,growth,786-0 renal; 100 µM,-31.1% (active)
same,growth,DU-145 prostate; 10 µM,98.8% (inactive)
same,growth,DU-145 prostate; 100 µM,-96.3% (active)
same,growth,K-562 leukemia; 10 µM,68.7% (inactive)
same,growth,K-562 leukemia; 100 µM,-24.3% (active)
same,growth,MALME-3M melanoma; 10 µM,82.1% (inactive)
same,growth,MALME-3M melanoma; 100 µM,-72.6% (active)
same,growth,MDA-MB-231 breast; 10 µM,70.3% (inactive)
same,growth,MDA-MB-231 breast; 100 µM,-70.8% (active)
same,growth,RXF 393 renal; 10 µM,77.2% (inactive)
same,growth,RXF 393 renal; 100 µM,-92% (active)
same,growth,SF-268 CNS; 10 µM,94.9% (inactive)
same,growth,SF-268 CNS; 100 µM,-71.4% (active)
same,growth,SF-295 CNS; 10 µM,101% (inactive)
same,growth,SF-295 CNS; 100 µM,-88.8% (active)
same,growth,SF-539 CNS; 10 µM,89.4% (inactive)
same,growth,SF-539 CNS; 100 µM,-97.7% (active)
same,growth,UACC-257 melanoma; 10 µM,87% (inactive)
same,growth,UACC-257 melanoma; 100 µM,-64.6% (active)
NC(=O)C1CC2C=CC1C2 (centres undefined),growth,NCI-H23 lung; 10 µM unless noted,92.1% (inactive) and 106% (inactive)
same,growth,NCI-H226 lung; 10 µM unless noted,97.7% (inactive) and 98.9% (inactive)
same,growth,NCI-H322M lung; 10 µM unless noted,104% (inactive) and 107% (inactive)
same,growth,HOP-62 NSCLC; 10 µM unless noted,91.2% (inactive) and 98.4% (inactive)
same,growth,NCI-H460 lung; 10 µM unless noted,103% (inactive) and 110% (inactive)
same,growth,HOP-92 NSCLC; 10 µM unless noted,101% (inactive) and 94.5% (inactive)
same,growth,NCI-H522 lung; 10 µM unless noted,106% (inactive) and 94.2% (inactive)
same,growth,A549/ATCC NSCLC; 10 µM unless noted,96.2% (inactive) and 100% (inactive)
same,growth,786-0 renal; 10 µM unless noted,98% (inactive) and 116% (inactive)
same,growth,COLO 205 colon,96.8% (inactive) and 120% (inactive)
same,growth,DU-145 prostate; 10 µM unless noted,114% (inactive) and 115% (inactive)
same,growth,K-562 leukemia; 10 µM unless noted,103% (inactive) and 93.9% (inactive)
same,growth,MALME-3M melanoma; 10 µM unless noted,69.2% (inactive) and 124% (inactive)
same,growth,MDA-MB-231 breast; 10 µM unless noted,101% (inactive) and 99.1% (inactive)
same,growth,RXF 393 renal; 10 µM unless noted,108% (inactive) and 89.7% (inactive)
same,growth,SF-268 CNS; 10 µM unless noted,118% (inactive) and 108% (inactive)
same,growth,SF-295 CNS; 10 µM unless noted,113% (inactive) and 95.2% (inactive)
same,growth,SF-539 CNS; 10 µM unless noted,95.2% (inactive) and 112% (inactive)
same,growth,UACC-257 melanoma; 10 µM unless noted,-24.1% (active)
